The values that follow come from PubChem BioAssay (NCI).

Compounds without any hit were thinned out: in the full panel of roughly 83,000, 20% have a hit.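 Negative percent growth values reflect cell death: -40 means 40% of the cells present at the start died, and -100 means all died.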 Calls of active or inactive are those of the source.

In the first test the test system is SNB-19 CNS. In words: NCI-60 one-dose screen, 48 h (100 = growth as untreated, 0 = no growth, -100 = all killed). The settings on record: 1 µM. As for the experimental part:
Growth inhibition of the SNB-19 human tumor cell line is measured as a screen for anti-cancer activity. Cells are grown in 96 well plates and exposed to the test compound for 48 hours. Compounds are tested at a single concentration, which is 10^-5 M for most compounds. The reported endpoint is percent growth (GI% or GIPRCNT), where numbers from 0 - 100% represent growth inhibition, and numbers from -100% - 0 represent cell death. For example, a value of 40 represents 60% growth inhibition. A value of 0 means no net growth occurred over the course of the experiment. A value of -40 indicates 40% of cells at the beginning of the experiment died by the end of the experiment. A value of -100 means all cells are dead at the end of the experiment.
NCI-60 Human Tumor Cell Lines Screen was performed using the standard one-dose NCI protocol, which is described in more detail at https://dtp.cancer.gov/discovery_development/nci-60/default.htm.
Compounds with GIPRCNT values below 10 were considered active. Activity score was based on GIPRCNT using the following formula: […]
Score is 0 for GIPRCNT values of 100 or above, 50 for GIPRCNT values of 0, and 100 for GIPRCNT values of -100.
Turning to `CC/C(=C(\c1ccc(O)cc1)c1ccc(OCCNC)cc1)c1ccccc1`, the growth was 94.6% (inactive).

The same test, now with this note: 10 µM.
With `CC/C(=C(\c1ccc(O)cc1)c1ccc(OCCNC)cc1)c1ccccc1`, the growth was 98.6% (inactive).

Still in this test, the particulars now being: 10 µM unless noted.
As to `Nc1nc2cc(-c3ccc4ncnc(NCc5ccccc5)c4c3)ccc2o1`, the growth is 23% (inactive). Regarding `COc1ccc2[nH]cc(-c3cc4nc(-c5cn(C)c6ncc(Br)cc56)cc(N)n4n3)c2c1`, the growth was -29.4% (active).

`Nc1nn2c(-c3cc4cc(Br)ccc4oc3=O)ccnc2c1N=Nc1ccc(Br)cc1`: the growth was -1.72% (active).

`COc1c(B(O)O)cc(F)cc1-c1nc2ccc3[nH]ncc3c2c2c1COCC2`: the growth is 32.7% (inactive). As for `O=c1c(-c2nc(-c3ccccc3)c(-c3ccccc3)[nH]2)coc2ccc(F)cc12`, the growth is 38.8% (inactive). As to `CN1C(=O)/C(=C/c2ccco2)S/C1=N/c1nccs1`, the growth is 99.4% (inactive). For `CN(C)CCCNC(=S)Nc1ccc(/C=C/c2ccc(Cl)cc2)cc1`, the growth is -35.2% (active).

As to `Cc1nc2sccn2c1-c1nnc(SCc2ccccc2)o1`, the growth was 80.6% (inactive). Regarding `Cc1ccc(S(=O)(=O)Nc2ccc(-c3ccc4c(c3)NC(=O)/C4=C\c3ccc[nH]3)cc2)cc1`, the growth was 95.1% (inactive).

Turning to `N#CC1=C(c2cccs2)Nc2c(c(-c3ccccc3)nn2-c2ccccc2)C12C(=O)Nc1ccccc12` (stereo not given), the growth was 25.4% (inactive).

As to `N#CC1=C(c2ccco2)Nc2c(c(-c3ccccc3)nn2-c2ccccc2)C12C(=O)Nc1ccc(Cl)cc12` (stereo not given), the growth is 3.22% (active). Take `Cc1[nH]nc2ccc3nc(-c4cnn(CCO)c4)c4c(c3c12)CCCC4`: the growth is 74.4% (inactive). As to `C#CCCCNCCNc1ccnc2cc(Cl)ccc12`, the growth is 101% (inactive). On to `c1n[nH]cc1-c1nc2ccc3[nH]ncc3c2c2c1CC1(CC2)COC1`, for which the growth is 47.4% (inactive). Take `COc1ccc2[nH]c(O)c(N=Nc3nc(-c4ccc(C#N)cc4)cs3)c2c1`: the growth was 77.2% (inactive).

For `CCN1C(=O)N(CC)C2NNC(Sc3c(C(=O)O)c4ccccc4n(CCC(C)C)c3=O)=NC21` (stereo not given), the growth is 15.5% (inactive). Consider `COC(=O)c1cc(C(=O)CBr)n2c1ccc1c3ccccc3ccc12`, for which the growth is 55.5% (inactive). Regarding `COc1ccc(/C=C/C(=O)c2ccc(S(=O)(=O)NCCNc3nc(N(C)C)nc(N4CCOCC4)n3)cc2)cc1`, the growth was 81.2% (inactive). Same read-out and setting: then `COc1ccc(Nc2ncnc3sc4c(c23)CCN(Cc2ccccc2)C4)cc1`, with 90.8% (inactive); and `CC[C@]12C=CCN3CC[C@@]4(c5ccc(OC)cc5N(C)[C@H]4[C@@](O)(C(=O)OC)[C@@H]1OC(=O)CCCC[P+](c1ccc(F)cc1)(c1ccc(F)cc1)c1ccc(F)cc1)[C@@H]32`, with 6.61% (active); and `CCOC(=O)/C(F)=C/C1CC1C(c1ccccc1)c1ccccc1` (stereo not given), with 95.9% (inactive).

Regarding `COc1cc2cc(C(=O)N3C[C@@H](CCl)c4c3cc(OC(=O)N(C)CCSSCCN3CCOCC3)c3ccccc43)[nH]c2c(OC)c1OC`, the growth is -99.6% (active). `COc1cc(/C=C/C(=O)c2ccc(S(=O)(=O)NCCNc3nc(N(C)C)nc(N4CCOCC4)n3)cc2)cc(OC)c1OC`: the growth was 29.1% (inactive). Consider `CN(C)c1nc(NCCNS(=O)(=O)c2ccc(C(=O)/C=C/c3ccc(F)cc3)cc2)nc(N2CCOCC2)n1`, for which the growth is 67.9% (inactive). In the case of `CC1=C(C(=O)OC(C)C)C(c2ccc(O)cc2)NC(=O)N1` (stereo not given), the growth was 95% (inactive). As to `CCCCCCCCc1ccc(C(=O)Nc2cccc(O)c2)cc1`, the growth is 83% (inactive). For the compound `NS(=O)(=O)c1cccc(Nc2nc(SCC(=O)c3ccc(F)cc3)nc3ccccc23)c1`, the growth is 11.9% (inactive). Take `COc1cc(C=O)ccc1OC(=O)c1cc(-c2ccc(C)cc2)n(-c2ccc(S(C)(=O)=O)cc2)n1`: the growth is 90.3% (inactive).

In the case of `Cc1ccc(S(=O)(=O)N(CCn2ccnc2[N+](=O)[O-])CCn2ccnc2[N+](=O)[O-])cc1`, the growth was 101% (inactive). In the case of `O=C(NNC(=O)c1ccc(OCc2nc3ccc(Cl)cc3[nH]2)cc1)Nc1ccc(Cl)c(C(F)(F)F)c1`, the growth is 61.1% (inactive). In the case of `O=C(Nc1ccc(-c2ccc3c(c2)NC(=O)/C3=C\c2ccc[nH]2)cc1)Nc1ccc(Cl)c(Cl)c1`, the growth was 67.5% (inactive). Turning to `CN(C)CCOc1ccc(C(=O)C2[C@H](c3ccc(Cl)cc3)[C@@H](c3ccccc3)NC23C(=O)Nc2ccc(Cl)cc23)cc1` (stereo not given in full), the growth was -96.2% (active). Regarding `Cc1ccccc1Nc1nnc(-c2c[nH]c3ccccc23)o1`, the growth is 41% (inactive). As for `CC[C@@]12CC(C(=O)OC)=C3Nc4cc5c(cc4[C@@]34CCN(C[C@H]3O[C@H]31)[C@@H]24)[C@@H]1[C@H](O5)[C@@H](O)[C@@]2(CC)CC(C(=O)OC)=C3Nc4cc(O)ccc4[C@@]34CCN1[C@@H]24`, the growth is -43.8% (active).

Turning to `ClC(Cn1ncc2c(Nc3cccc(Br)c3)nc(SCCN3CCOCC3)nc21)c1ccc(Br)cc1` (stereo not given), the growth was 22.5% (inactive). For the compound `CS(=O)(=O)Nc1cncc(-c2ccc3ncnc(NCc4ccccc4)c3c2)c1`, the growth was 39% (inactive).

Turning to `COc1ccc2nc(NC(=O)c3ccc(N(C)C)cc3)sc2c1`, the growth was 84.4% (inactive). Take `Oc1ccc(Cl)c(Nc2nc(SCCN3CCOCC3)nc3c2cnn3CC(Cl)c2ccc(Br)cc2)c1` (stereo not given): the growth was 37.8% (inactive).
